The source of these data is ChEMBL document CHEMBL2218924, “A broad activity screen in support of a chemogenomic map for kinase signalling research and drug discovery” (Biochem J, 2013).

SMILES strings stand for the structures.

Test [1] has as its target Tyrosine-protein kinase SYK (Homo sapiens) (UniProt P43405). To be noted: at 10 µM.
Test [2] addresses T1, Mitogen-activated protein kinase kinase kinase 7 (Homo sapiens) (UniProt O43318).
T1 sequence (whole entry): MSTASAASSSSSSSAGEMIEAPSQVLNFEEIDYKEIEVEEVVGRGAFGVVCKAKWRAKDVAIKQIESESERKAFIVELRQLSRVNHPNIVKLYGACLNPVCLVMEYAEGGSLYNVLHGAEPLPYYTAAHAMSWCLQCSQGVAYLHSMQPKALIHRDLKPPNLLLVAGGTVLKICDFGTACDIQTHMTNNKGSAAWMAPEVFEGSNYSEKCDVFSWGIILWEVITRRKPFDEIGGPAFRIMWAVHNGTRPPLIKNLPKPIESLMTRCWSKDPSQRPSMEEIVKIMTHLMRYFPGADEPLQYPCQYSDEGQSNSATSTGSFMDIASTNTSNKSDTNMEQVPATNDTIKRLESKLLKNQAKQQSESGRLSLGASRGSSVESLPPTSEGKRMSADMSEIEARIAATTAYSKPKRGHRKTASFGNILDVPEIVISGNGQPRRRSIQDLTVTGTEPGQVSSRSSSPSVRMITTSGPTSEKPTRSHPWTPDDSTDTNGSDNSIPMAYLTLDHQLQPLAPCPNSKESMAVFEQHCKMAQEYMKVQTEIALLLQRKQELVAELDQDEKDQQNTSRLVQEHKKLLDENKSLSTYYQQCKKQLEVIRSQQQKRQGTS
To be noted: at 1 µM.

The target of test [3] is T1, Mitogen-activated protein kinase kinase kinase 7 (Homo sapiens). The conditions noted are these: at 10 µM.
For test [4], the target named is T2, Serine/threonine-protein kinase TAO1 (Homo sapiens) (UniProt Q7L7X3).
T2 sequence (whole entry): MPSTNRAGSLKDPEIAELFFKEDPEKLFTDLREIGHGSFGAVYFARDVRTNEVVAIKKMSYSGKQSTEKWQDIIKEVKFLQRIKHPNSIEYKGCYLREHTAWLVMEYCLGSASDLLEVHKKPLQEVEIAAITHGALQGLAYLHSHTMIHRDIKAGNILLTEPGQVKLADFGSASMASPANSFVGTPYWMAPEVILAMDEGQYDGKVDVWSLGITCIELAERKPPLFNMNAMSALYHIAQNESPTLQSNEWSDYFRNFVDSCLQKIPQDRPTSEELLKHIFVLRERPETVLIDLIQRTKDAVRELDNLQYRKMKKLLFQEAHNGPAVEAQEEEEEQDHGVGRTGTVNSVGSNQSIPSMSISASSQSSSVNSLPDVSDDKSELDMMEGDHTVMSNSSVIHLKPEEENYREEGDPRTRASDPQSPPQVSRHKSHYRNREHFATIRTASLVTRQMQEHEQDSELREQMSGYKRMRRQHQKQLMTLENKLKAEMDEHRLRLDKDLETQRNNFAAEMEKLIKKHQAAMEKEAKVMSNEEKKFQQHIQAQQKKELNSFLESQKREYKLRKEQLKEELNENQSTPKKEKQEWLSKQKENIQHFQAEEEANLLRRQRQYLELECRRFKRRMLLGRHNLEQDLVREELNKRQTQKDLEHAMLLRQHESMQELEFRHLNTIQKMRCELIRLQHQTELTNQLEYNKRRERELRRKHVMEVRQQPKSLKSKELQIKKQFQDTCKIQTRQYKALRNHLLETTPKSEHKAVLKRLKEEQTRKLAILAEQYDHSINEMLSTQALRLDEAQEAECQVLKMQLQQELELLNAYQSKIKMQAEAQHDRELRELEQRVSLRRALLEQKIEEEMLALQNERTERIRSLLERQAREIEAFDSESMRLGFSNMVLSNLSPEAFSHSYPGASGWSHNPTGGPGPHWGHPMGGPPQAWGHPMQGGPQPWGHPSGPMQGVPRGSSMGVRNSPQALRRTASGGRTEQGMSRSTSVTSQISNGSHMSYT
To be noted: at 1 µM.

Test [5] deals with T2, Serine/threonine-protein kinase TAO1 (Homo sapiens). To be noted: at 10 µM.
The target of test [6] is T3, Serine/threonine-protein kinase TAO2 (Homo sapiens) (UniProt Q9UL54).
T3 sequence (whole entry): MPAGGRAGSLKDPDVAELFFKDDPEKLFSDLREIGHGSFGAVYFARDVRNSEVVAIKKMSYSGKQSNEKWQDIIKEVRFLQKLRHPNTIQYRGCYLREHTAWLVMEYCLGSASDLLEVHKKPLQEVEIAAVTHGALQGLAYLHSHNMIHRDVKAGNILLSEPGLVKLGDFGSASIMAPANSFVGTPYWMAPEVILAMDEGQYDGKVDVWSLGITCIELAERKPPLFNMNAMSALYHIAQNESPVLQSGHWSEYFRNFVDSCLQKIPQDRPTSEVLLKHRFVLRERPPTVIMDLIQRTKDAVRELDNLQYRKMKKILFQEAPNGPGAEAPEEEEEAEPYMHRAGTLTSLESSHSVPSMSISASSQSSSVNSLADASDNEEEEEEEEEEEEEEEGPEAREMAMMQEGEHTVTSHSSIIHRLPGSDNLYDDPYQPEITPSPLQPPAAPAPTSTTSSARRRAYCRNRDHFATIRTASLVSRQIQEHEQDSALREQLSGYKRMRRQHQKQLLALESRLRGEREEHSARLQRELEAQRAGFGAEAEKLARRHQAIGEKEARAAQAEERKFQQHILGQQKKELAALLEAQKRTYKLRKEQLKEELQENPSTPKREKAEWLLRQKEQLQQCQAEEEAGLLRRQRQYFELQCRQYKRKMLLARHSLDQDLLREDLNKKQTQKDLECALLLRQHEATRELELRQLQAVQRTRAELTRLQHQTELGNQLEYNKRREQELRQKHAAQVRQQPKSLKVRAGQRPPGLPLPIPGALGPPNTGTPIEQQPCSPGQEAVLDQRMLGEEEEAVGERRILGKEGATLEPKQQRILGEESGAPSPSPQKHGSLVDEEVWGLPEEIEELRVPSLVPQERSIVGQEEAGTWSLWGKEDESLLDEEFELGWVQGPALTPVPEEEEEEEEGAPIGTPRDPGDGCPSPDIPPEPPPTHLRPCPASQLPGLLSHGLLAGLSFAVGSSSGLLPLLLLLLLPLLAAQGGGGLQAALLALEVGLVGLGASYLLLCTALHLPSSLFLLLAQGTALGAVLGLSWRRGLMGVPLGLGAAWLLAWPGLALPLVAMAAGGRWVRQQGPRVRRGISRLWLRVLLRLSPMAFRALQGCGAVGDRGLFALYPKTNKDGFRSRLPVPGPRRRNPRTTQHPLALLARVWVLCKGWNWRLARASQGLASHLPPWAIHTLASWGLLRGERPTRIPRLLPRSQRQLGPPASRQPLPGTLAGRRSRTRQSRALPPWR
The conditions noted are these: at 10 µM.

Test [7] addresses T4, Serine/threonine-protein kinase TAO3 (Homo sapiens) (UniProt Q9H2K8).
T4 sequence (whole entry): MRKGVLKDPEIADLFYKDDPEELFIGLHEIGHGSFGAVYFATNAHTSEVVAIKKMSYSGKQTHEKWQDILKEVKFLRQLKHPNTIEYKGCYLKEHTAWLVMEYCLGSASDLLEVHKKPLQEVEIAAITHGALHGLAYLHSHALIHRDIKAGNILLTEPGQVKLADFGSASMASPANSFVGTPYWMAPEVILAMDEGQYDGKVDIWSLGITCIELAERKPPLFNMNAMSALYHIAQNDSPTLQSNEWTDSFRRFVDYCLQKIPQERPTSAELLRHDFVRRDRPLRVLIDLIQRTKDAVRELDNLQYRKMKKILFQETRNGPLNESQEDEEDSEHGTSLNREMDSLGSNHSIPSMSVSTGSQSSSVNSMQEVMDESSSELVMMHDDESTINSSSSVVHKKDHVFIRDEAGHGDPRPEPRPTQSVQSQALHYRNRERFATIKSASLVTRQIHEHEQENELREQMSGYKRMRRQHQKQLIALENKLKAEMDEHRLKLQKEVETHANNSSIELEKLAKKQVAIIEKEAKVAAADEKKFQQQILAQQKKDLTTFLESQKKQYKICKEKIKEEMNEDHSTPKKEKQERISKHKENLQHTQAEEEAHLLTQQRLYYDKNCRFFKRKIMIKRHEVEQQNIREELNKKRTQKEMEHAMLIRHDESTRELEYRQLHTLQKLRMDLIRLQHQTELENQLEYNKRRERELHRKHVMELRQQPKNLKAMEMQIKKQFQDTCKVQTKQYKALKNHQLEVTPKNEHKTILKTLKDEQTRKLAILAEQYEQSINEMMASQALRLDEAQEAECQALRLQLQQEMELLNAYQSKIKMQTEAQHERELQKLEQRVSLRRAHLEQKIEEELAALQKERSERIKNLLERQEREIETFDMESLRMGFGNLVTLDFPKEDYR
The conditions noted are these: at 1 µM.

For test [8], the target named is T4, Serine/threonine-protein kinase TAO3 (Homo sapiens). The conditions noted are these: at 10 µM.
Test [9] concerns the target T5, Serine/threonine-protein kinase TBK1 (Homo sapiens) (UniProt Q9UHD2).
T5 sequence (whole entry): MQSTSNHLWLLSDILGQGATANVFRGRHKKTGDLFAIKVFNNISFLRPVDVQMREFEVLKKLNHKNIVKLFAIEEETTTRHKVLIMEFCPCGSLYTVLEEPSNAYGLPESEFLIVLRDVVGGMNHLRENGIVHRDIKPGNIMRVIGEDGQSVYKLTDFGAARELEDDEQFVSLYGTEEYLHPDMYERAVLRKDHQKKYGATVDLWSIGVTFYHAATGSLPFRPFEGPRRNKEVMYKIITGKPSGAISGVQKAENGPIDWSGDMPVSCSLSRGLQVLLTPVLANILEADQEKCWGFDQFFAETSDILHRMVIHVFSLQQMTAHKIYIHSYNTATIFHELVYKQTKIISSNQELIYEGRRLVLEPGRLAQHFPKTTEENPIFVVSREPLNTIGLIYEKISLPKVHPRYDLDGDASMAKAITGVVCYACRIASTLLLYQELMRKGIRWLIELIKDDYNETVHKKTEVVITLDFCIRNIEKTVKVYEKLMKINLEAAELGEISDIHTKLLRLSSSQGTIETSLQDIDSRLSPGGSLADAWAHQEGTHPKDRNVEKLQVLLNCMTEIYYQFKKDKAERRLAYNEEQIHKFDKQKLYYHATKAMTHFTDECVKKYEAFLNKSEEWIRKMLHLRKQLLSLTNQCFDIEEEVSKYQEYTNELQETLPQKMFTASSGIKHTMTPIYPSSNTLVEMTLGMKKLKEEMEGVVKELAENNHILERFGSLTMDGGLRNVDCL
The conditions noted are these: at 1 µM.

For `Cn1nc2c3c(cccc31)C(=O)c1ccccc1-2`, the residual activity is 100% in test [1]; 87% in test [2]; 46% in test [3]; 94% in test [4]; 88% in test [5]; 95% in test [6]. The residual activity in [7] was determined as 91%; in [8], 90%; in [9], 67%.
